The values below come from the supplement of paper PMC12494721.

Structures are written as SMILES. Where a name gives a salt, the structure may show the parent alone.

For this assay, the system named is Clostridium sporogenes DSM 1664. Description: growth (OD595) fold change vs plate DMSO controls (fold change (ratio)); higher = more growth. To be noted: incubation time: 27 h, anaerobic, 37 °C. In a few lines:
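The 96-well mGAM cultures had been kept anaerobic for 27 h at 37 °C before being shaken and read at 595 nm. Blank subtraction, compound background correction with 20 µM compound solutions in water, and a calibration factor of 5 turned the readings into OD. Growth is given as the fold change versus the median of plate DMSO controls. Fold changes above 1.5 were set to NA, and the values are means of 2 biological replicates.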
Turning to `O=C(O)c1cc(-c2ccc(F)cc2F)ccc1O` [Diflunisal] (20 µM), the growth was 1.05.

On to `Fc1ccc([C@@H]2CCNC[C@H]2COc2ccc3c(c2)OCO3)cc1` [Paroxetine hydrochloride] (20 µM), for which the growth is 1.01.

As to `CCN(CC)CCOC(=O)C1(C2CCCCC2)CCCCC1` [Dicyclomine hydrochloride] (20 µM), the growth is 0.883.

Take `CN1[C@@H]2CC[C@H]1C[C@@H](OC(=O)c1c[nH]c3ccccc13)C2` [Tropisetron hydrochloride] (20 µM): the growth is 1.14.

On to `NC(=O)N1c2ccccc2CC(=O)c2ccccc21` [Oxcarbazepine] (20 µM), for which the growth was 0.964.

As for `N=C(NCCCCCCNC(=N)NC(=N)Nc1ccc(Cl)cc1)NC(=N)Nc1ccc(Cl)cc1` [Chlorhexidine] (20 µM), the growth turned out to be 0.00305.

`CC(=O)Nc1ccccc1` [Acetanilide] (20 µM): the growth worked out at 1.1.

For `Nc1nc(N)nc(-c2cc(Cl)ccc2Cl)n1` [Irsogladine maleate] (20 µM), the growth was 1.07.

With `Cc1ccsc1C(=CCCN1CCC[C@@H](C(=O)O)C1)c1sccc1C` [Tiagabine hydrochloride] (20 µM), the growth stood at 1.03.

In the case of `CC(C)NCC(O)c1ccc(O)c(O)c1` (single isomer, unassigned; (-)) [(-) Isoproterenol hydrochloride] (20 µM), the growth came to 1.02.

In the case of `CN(C)CCN(Cc1ccccc1)c1ccccn1` [Tripelennamine hydrochloride] (20 µM), the growth was determined as 1.03.

With `C[C@H](NCc1ccc(OCc2cccc(F)c2)cc1)C(N)=O` [Safinamide] (20 µM), the growth came to 0.894.

Regarding `Cc1cc(NS(=O)(=O)c2ccc(N)cc2)nc(C)n1` [Sulfisomidine] (20 µM), the growth was determined as 1.12.

Turning to `O=C(O)Cc1ccccc1Nc1c(Cl)cccc1Cl` [Diclofenac sodium] (20 µM), the growth is 0.954.

As for `CN1CCCN=C1/C=C/c1cccs1` [Pyrantel tartrate] (20 µM), the growth came out at 1.14.

As to `CN(C(=O)C(Cl)Cl)c1ccc(OC(=O)c2ccco2)cc1` [Diloxanide furoate] (20 µM), the growth stood at 1.1.

On to `O=C(Oc1ccccc1)c1ccccc1O` [Phenyl salicylate] (20 µM), for which the growth turned out to be 1.08.

`CCCCC(C)(O)C/C=C/[C@H]1[C@H](O)CC(=O)[C@@H]1CCCCCCC(=O)OC` (mixture of isomers) [Misoprostol] (20 µM): the growth amounted to 1.14.

`Cc1cc(C(C)(C)C)c(O)c(C)c1CC1=NCCN1` [Oxymetazoline hydrochloride] (20 µM): the growth came out at 0.934.

On to `CCN(CC)CCc1nc(-c2ccccc2)no1` [Oxolamine citrate salt] (20 µM), for which the growth was 1.13.

For `COc1ccc2c(c1)c(CC(=O)OCC(=O)O)c(C)n2C(=O)c1ccc(Cl)cc1` [Acemetacin] (20 µM), the growth worked out at 0.906.

`Cn1cnc([N+](=O)[O-])c1Sc1ncnc2[nH]cnc12` [Azathioprine] (20 µM): the growth worked out at 1.11.

In the case of `CCOC(=O)c1ccc(N)cc1` [Benzocaine] (20 µM), the growth was found to be 1.09.

Turning to `COC1=C(OC)C(=O)C(CCCCCCCCCCO)=C(C)C1=O` [Idebenone] (20 µM), the growth was determined as 1.18.

Take `CC(=O)NCCCS(=O)(=O)O` [Acamprosate calcium] (20 µM): the growth stood at 1.08.

For `CC(C)NCC(O)COc1cccc2[nH]c3ccccc3c12` (centres undefined) [Carazolol] (20 µM), the growth is 0.738.

With `CC(C(=O)O)c1ccc(N2Cc3ccccc3C2=O)cc1` (centres undefined) [Indoprofen] (20 µM), the growth is 1.13.

For the compound `CC1(C)S[C@@H]2[C@H](NC(=O)[C@H](N)c3ccccc3)C(=O)N2[C@H]1C(=O)O` [Ampicillin trihydrate] (20 µM), the growth stood at 0.

Regarding `CCN1CCCC1CNC(=O)c1cc(S(=O)(=O)CC)c(N)cc1OC` (centres undefined) [Amisulpride] (20 µM), the growth turned out to be 1.16.

Turning to `COC(=O)Nc1nc2cc(C(=O)c3ccc(F)cc3)ccc2[nH]1` [Flubendazol] (20 µM), the growth is 0.949.

Take `CCOc1nc2cccc(C(=O)OCc3oc(=O)oc3C)c2n1Cc1ccc(-c2ccccc2-c2noc(=O)[nH]2)cc1` [Azilsartan medoxomil] (20 µM): the growth turned out to be 1.04.

As for `COc1cc(C(=O)N2CCOCC2)cc(OC)c1OC` [Trimetozine] (20 µM), the growth came out at 0.932.

Turning to `CC(C)NC[C@@H](O)COc1ccc(CC(N)=O)cc1` [(R,+) Atenolol] (20 µM), the growth stood at 1.19.

For the compound `O=C(O)Cc1sc(-c2ccccc2)nc1-c1ccc(Cl)cc1` [Fentiazac] (20 µM), the growth worked out at 1.09.
